GPR151 activ: activators of human GPR151; PathHunter beta-arrestin GPR151 cells, luminescence; activation, % at 11.2 µM; 650,000 compounds, 1% hits; Q8TDV0; in the data active = activation above about 4.9%
TEAD-YAP block: TEAD-YAP interaction inhibition | inhibition, % at 9.12 µM | 640,000 compounds, 1.4% hits | HEK-TIYL cells, TEAD-Gal4/YAP UAS-luciferase luminescence; in the data active = inhibition above about 32%
FBW7 activator: human FBW7 E3 ligase activation, primary screen; AlphaScreen FBW7–phospho-cyclin E peptide binding, activator screen; Q969H0; normalized activity (activation), % at 26.1 µM; 650,000 compounds, 0.13% hits; in the data active = normalized activity above about 1.9%;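 also: purified mutant Fbw7 with reduced substrate affinity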
Target sequence (Q969H0 whole entry, looked up): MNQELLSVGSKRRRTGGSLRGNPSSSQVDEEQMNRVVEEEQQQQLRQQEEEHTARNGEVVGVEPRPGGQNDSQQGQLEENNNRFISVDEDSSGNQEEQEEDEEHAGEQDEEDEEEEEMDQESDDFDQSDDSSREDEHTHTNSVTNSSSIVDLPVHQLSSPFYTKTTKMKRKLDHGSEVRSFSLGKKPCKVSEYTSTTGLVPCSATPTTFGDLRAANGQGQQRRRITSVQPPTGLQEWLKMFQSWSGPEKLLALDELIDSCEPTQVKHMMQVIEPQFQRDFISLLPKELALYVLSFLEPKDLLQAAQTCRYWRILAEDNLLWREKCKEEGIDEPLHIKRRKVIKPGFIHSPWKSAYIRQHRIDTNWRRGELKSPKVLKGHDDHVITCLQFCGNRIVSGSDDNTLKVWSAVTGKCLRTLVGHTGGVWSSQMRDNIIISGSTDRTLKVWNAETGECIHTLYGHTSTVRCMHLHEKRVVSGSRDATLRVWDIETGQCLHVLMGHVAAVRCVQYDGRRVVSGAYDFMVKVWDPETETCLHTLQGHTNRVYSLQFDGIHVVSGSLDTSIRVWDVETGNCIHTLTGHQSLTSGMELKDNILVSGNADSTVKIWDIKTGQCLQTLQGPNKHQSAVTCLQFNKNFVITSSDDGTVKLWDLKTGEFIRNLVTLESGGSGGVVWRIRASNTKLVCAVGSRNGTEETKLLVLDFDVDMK
MITF primary: inhibitors of human MITF. 650,000 compounds, 0.91% hits. AlphaScreen MITF homodimerization, bead proximity signal. inhibition, % at 2.6 µM. AID 1259374. O75030; in the data active = inhibition above about 50%
MITF confirm: confirmation of human MITF inhibitors; shares compounds with MITF primary; AlphaScreen MITF homodimerization, biotin/His-MITF beads; inhibition, % at 2.6 µM; 4,700 compounds, 16% hits; AID 1259372;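 active = inhibition above a cutoff derived from the DMSO control wells, cut at about 28% in these data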;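 also: inhibitors lower the bead chemiluminescence by keeping MITF from dimerizing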
AlphaScreen DR: AlphaScreen optical interference, dose response counter-screen | AlphaScreen optical interference counterscreen, cell-free | AID 1259373 | IC50, µM | shares compounds with MITF primary | 480 compounds, 6% hits; call rule not given here
AS interf ctr: AlphaScreen optical interference, counter-screen; shares compounds with MITF primary; LysRS AlphaScreen counterscreen, signal interference, triplicate; inhibition, % at 2.6 µM; 4,700 compounds, 7.6% hits;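 active = inhibition above a cutoff derived from the DMSO control wells, cut at about 30% in these data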
Hits are given with their value; - = inactive; . = no result given. Hits are enriched below; roughly 3.5% of the tested compounds scored in any of these assays.

SMILES | GPR151 activ | TEAD-YAP block | FBW7 activator | MITF primary | MITF confirm | AS interf ctr | others
CCCCCC(O)(CCCCC)C(=O)NN1CCCCC1 | - | - | - | 72.5 | - | -
Cc1cc2nc(-c3cccc(NC(=O)C(C)C)c3C)oc2cc1C | - | - | - | - | . | .
O=C(O)CNC(=S)N(Cc1cccs1)C1CCCC1 | - | - | - | - | . | .
CN(C)CC(C)(C)CNCC(=O)Nc1ccc(F)c(F)c1F | - | - | - | 70 | - | -
O=C(NNC(=S)Nc1ccc2c(c1)OCO2)c1ccccn1 | - | - | - | 116.9 | 95.7 | 91.2
CCCCCCN(CCCCCC)CC(=O)Nc1c2c(nc3ccccc13)CCC2 | - | - | - | 71 | - | -
CCc1ccc(CN2CCN(C3CCC(C)CC3)CC2)cc1 (stereo unspecified) | - | - | - | 69 | - | -
CCOC(=O)N1CCc2c(sc(NCc3cc(OC)ccc3OC)c2C(=O)Nc2cc(Cl)ccc2OC)C1 | - | - | - | - | . | .
Cc1cc(=O)[nH]c(NC2CCN(C(=O)C(C)(C)c3ccc(Cl)cc3)CC2)n1 | - | - | - | - | . | .
Cc1onc(-c2ccccc2Cl)c1C(=O)N1CCN(c2ccc(N3CCCCCC3)nn2)CC1 | - | - | - | - | . | .
Cc1ccc(C(=O)O)cc1NC(=O)Nc1ccc([N+](=O)[O-])cc1 | - | - | - | - | . | .
O=C(NCc1ccco1)C1CCN(S(=O)(=O)N2CCCC2)CC1 | - | - | - | - | . | .
CC(=O)Nc1ccc(N2CCN(C(=O)c3ccccc3)CC2)cc1 | - | - | - | 53 | - | -
CN(CC(=O)Nc1c2c(nc3c1CCC3)CCCC2)Cc1ccccc1 | - | - | - | 68.0 | - | -
COc1ccc(Nc2nc(N3CCOCC3)nc(N3CCC(C)CC3)n2)cc1 | - | - | - | - | . | .
COc1cccc(CC(=O)NCC2CCC3(CCN(Cc4ccccn4)CC3)O2)c1 (stereo unspecified) | - | - | - | - | . | .
CCCCNc1ncnc(N)c1[N+](=O)[O-] | - | - | - | - | . | .
O=C1CCCN1CCn1cnc2c(Nc3ccc4c(c3)OCO4)nc(N3CCN(c4ccccn4)CC3)nc21 | - | - | - | 76 | - | -
COc1cc2nc(Nc3nc4ccccc4n3C)nc(NCCCN3CCCC3=O)c2cc1OC | - | - | - | - | . | .
CC1CCc2nc(NC(=O)CS(=O)(=O)c3ccccc3)sc2C1 (stereo unspecified) | - | - | - | - | . | .
CC(=O)Nc1ccc(N2C(=O)c3ccccc3C2(O)Cc2ccccc2)cc1 (stereo unspecified) | - | - | - | 55 | 33 | - | AlphaScreen DR=-
CCOC(=O)C1=C(C)N=c2s/c(=C\c3ccc(-c4ccc([N+](=O)[O-])cc4)o3)c(=O)n2C1c1ccccc1 (stereo unspecified) | - | - | - | - | . | .
O=C1CCCN1CCCn1cnc2c([nH]c3ccc(Cl)cc32)c1=O | - | - | - | - | . | .
Cc1cccc(C)c1OCCCCn1ccnc1 | - | - | - | 70.1 | - | -
CC(C)CCNC(=O)C(=O)NCC1OCCCN1S(=O)(=O)c1ccc(F)cc1 (stereo unspecified) | - | - | - | 67 | - | -
SMILES | GPR151 activ | TEAD-YAP block | FBW7 activator | MITF primary | MITF confirm | AS interf ctr | others
Cc1sc2ncn(CC(=O)NCC(=O)N3CCN(c4ccc(F)cc4)CC3)c(=O)c2c1C | - | - | - | 68 | - | -
CC(C)C[C@H]1NC(=O)[C@@H]2C[C@H](NC(=O)Nc3cc(Cl)ccc3Cl)CN2C1=O | - | - | - | - | . | .
COc1ccccc1NC(=O)CNCCCN1CCOCC1 | - | - | - | 61 | - | -
O=C(NCCc1ccccc1)c1ccc(Br)cc1 | - | - | - | - | . | .
COc1ccc(CN2CCN(C(=O)c3cccs3)CC2)cc1Br | - | - | - | 67 | - | -
O=C(Nc1nc(-c2ccccc2)cs1)c1cc2cc(Br)ccc2oc1=O | - | - | - | - | . | .
FC(F)(F)c1cccc(CNc2ncnc3nc(Nc4ccccc4)[nH]c23)c1 | - | - | - | - | . | .
Fc1ccc(-c2cc(NCCCN3CCOCC3)nc(-c3ccccn3)n2)cc1 | - | - | - | - | . | .
N#CC1=C2SCC(O)(c3ccccc3)N2C(=O)CC1c1ccccc1F (stereo unspecified) | - | - | - | - | . | .
CC1=C(C(=O)OC2CCC(C)CC2)C(c2ccccc2Cl)NC(=O)N1 (stereo unspecified) | - | - | - | 81 | - | -
COc1cccc(C(=O)N2CCN(Cc3ccc(OC)c(OC)c3)CC2)c1 | - | - | - | 61 | - | -
Cc1ccc2c(c1)cc1c(=O)n(CC(=O)NCCCN3CCCCC3)nc(C)n12 | - | - | - | 63 | - | -
Nc1c(C(F)(F)F)cc(C(F)(F)F)cc1C(F)(F)F | - | - | - | - | . | .
CC(=O)c1ccc(NC(=O)CSc2nnc3[nH]c(=O)c(C)c(C)n23)cc1 | - | - | - | 56 | - | -
COc1ccccc1/C=C/CN1CCN(CCOCCO)CC1 | - | - | - | 53.6 | - | -
CCCn1c(=O)c2c(nc3n(-c4ccccc4C)c(C)cn23)n(C)c1=O | - | - | - | - | . | .
C[C@H]1CCC(C(=O)O)N[C@@H]1c1ccc(C#CCN(C)C)cc1 (stereo partly specified) | - | . | - | - | . | .
O=C(O)CCCC(=O)N1CCCC(c2nc(-c3ccc4c(c3)OCO4)c3ccccn23)C1 (stereo unspecified) | - | - | - | - | . | .
CCCCC(c1nnnn1C1CCCC1)N1CCN(C)CC1 (stereo unspecified) | - | - | - | - | . | .
O=C(Nc1nc(-c2ccc(Br)cc2)cs1)c1ncn[nH]1 | - | - | - | 63.0 | 44.2 | 78.0
O=C1c2ccc([N+](=O)[O-])cc2C(=O)N1c1cc(Br)c(O)c(Br)c1 | - | - | - | 69 | 75 | - | AlphaScreen DR=-
CCOc1ccc(CN2CCN(Cc3ccc(OC)c(OC)c3OC)CC2)cc1 | - | - | - | 66 | - | -
NC(=O)c1c(NC(=O)CCCCl)sc2c1CCCC2 | - | - | - | - | . | .
Cc1ccc(-c2cc(C(=O)NN)[nH]n2)cc1 | - | - | - | - | . | .
CCOC(=O)c1ccc(NC(=O)CCOc2ccccc2)cc1 | - | - | - | 75 | - | -
SMILES | GPR151 activ | TEAD-YAP block | FBW7 activator | MITF primary | MITF confirm | AS interf ctr | others
O=C(CN1CCCC1)Nc1c2c(nc3ccccc13)N(c1ccccc1)CC2 | - | - | - | 71.8 | - | -
COc1ccc(NC(=O)CCN2C(=O)c3ccccc3S2(=O)=O)cc1 | - | - | - | - | . | .
CCCC(=O)Nc1ccccc1C(=O)NC(C)(C)C | - | - | - | - | . | .
O=C(NC1CCCCC1)N1CCN2C(=O)[C@@H]3C[C@@H](O)CN3C(=O)[C@H]2C1 | - | - | - | 80 | 73 | - | AlphaScreen DR=-
COc1ccccc1OCC#CCn1ccnc1 | - | - | - | 63 | - | -
CCc1ccc(CN2CCN(Cc3ccc(OC)cc3OC)CC2)cc1 | - | - | - | 65.8 | - | -

Compound activity from PubChem.
